A selection: hits, their analogues and other compounds. The true share with any hit is near 11%.
HPGD block: blocks human HPGD enzyme activity | P15428 | purified HPGD, NADH fluorescence kinetic, PGE2 substrate | Potency, µM, hits mostly inhibitors | hit rate 4.3% among 150,000 | AID 894
Target sequence (P15428 whole entry, looked up): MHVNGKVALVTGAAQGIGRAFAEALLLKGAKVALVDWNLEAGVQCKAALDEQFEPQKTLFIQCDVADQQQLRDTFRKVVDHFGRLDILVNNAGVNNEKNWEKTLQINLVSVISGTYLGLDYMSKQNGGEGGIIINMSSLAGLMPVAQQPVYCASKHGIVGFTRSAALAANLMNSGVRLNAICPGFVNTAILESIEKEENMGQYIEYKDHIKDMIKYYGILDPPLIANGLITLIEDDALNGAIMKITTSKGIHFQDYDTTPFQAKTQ
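20 nM HPGD preincubated 15 min at room temperature with compound in 50 mM Tris-HCl pH 8, 0.01% Tween 20. Started with 1 mM NAD+ and 30 uM prostaglandin E2; NADH fluorescence (360/450 nm) read 5 times over 30-s intervals, last minus first.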
PNC assembly inh: perinucleolar compartment assembly inhibition; PC3M PTB-GFP, PNC prevalence imaging, 16 h; hits give low values; activity change (PNC), negative = inhibition, % at 10 µM; hit rate 3.1% among 140,000;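 active = readout at or below -70, meaning at least 70% loss of cells showing the perinucleolar compartment, a nuclear body marking cancer cells; inconclusive = readout between -30 and a set limit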
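PC3M cells stably expressing PTB-GFP, 750–1000 cells/well, treated 16 h at 37 °C with compound (23 nl of library stock), in duplicate. After paraformaldehyde fixation and Hoechst stain, imaged at 20x; PNC prevalence scored by image analysis.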
ALDH1A1 block: inhibitors of human aldehyde dehydrogenase 1A1. P00352. Purified ALDH1A1, NADH fluorescence, propionaldehyde substrate. Potency, µM (top dose mostly 75.3 µM), hits mostly inhibitors. hit rate 7.3% among 220,000. AID 1030
Numbers stand for hits; n = inactive; u = inconclusive; x = not tested or not shown; [ ] = remark or other dose. Unless noted, calls follow the shape of the dose curve; as a rule, active = well fitted inhibition curve with a large enough effect (not every such curve was filed as active); inconclusive = small, poorly fitted or top-dose-only effect, or another doubt; inactive = no such curve, though single readings can be large or run the other way.

SMILES	HPGD block	PNC assembly inh	ALDH1A1 block
CC(=O)c1ccc(OCCCC(=O)n2nnc3ccccc32)cc1	20µM	n	n
CCOc1ccc(OCC(=O)N2CCOCC2)cc1	n	u	n
COc1ccc(C(=O)OCCNC(=O)c2ccncc2)cc1OC	n	u	n
C/C=C/C=N/NC(=O)CN(c1ccc(Br)cc1)S(=O)(=O)c1ccccc1	n	n	n
Cc1nn(C)c(C)c1NC(=O)CSc1nc(C2CC2)nc2c1cnn2-c1ccccc1	n	n	n
Cc1ccc([N+](=O)[O-])c(OCCN2CCC(Cc3ccccc3)CC2)c1	x	x	32µM
Cc1ccc(S(=O)(=O)/C(C#N)=C/c2c(N3CCC(C(N)=O)CC3)nc3ccccn3c2=O)cc1	25.1µM	u	u
c1ccc2sc(N3CCOCC3)nc2c1	n	n	n
c1ccc(CSc2nnc(-c3cccnc3)o2)cc1	n	n	n
COc1ccccc1N1CCN(CC(=O)Nc2ccc(-n3cnnn3)cc2)CC1	x	x	n
CCOC(=O)C1=C(C)NC(=O)NC1C (configuration not stated)	n	u	n
O=[N+]([O-])c1ccccc1CNc1ccc(F)c(Cl)c1	n	n	u
CC(C)(CO)C(O)C(=O)NCCC#N (configuration not stated)	x	x	n
CCOc1cc(N2CCOCC2)c(OCC)cc1NC(=O)CC12CC3CC(CC(C3)C1)C2	n	u	4.47µM
CCOC(=O)c1c(/N=C/C2C(=O)CCCC2=O)sc2c1CCCC2	x	x	16µM
CCN(CC)C(=O)C1CCCN(Cc2ccc3c(c2)OCO3)C1 (configuration not stated)	n	n	n
COc1cc(/C=C2\SC(=Nc3c(C)n(C)n(-c4ccccc4)c3=O)NC2=O)ccc1O	14.1µM	n	n
CCCn1c(SCC(=O)N2CCc3ccccc32)nnc1-c1ccco1	n	n	u
Cc1cc(C)n(-c2nc3c(c(=O)[nH]c(=O)n3C)n2CC(O)COc2ccccc2C)n1 (configuration not stated)	n	n	n
CC(C(=O)Nc1ccncc1)(c1ccccc1)c1ccccc1	x	x	n
C=CCN1C(=O)/C(=c2\sc3nc(=O)c(Cc4ccc(OC)c(OC)c4)nn3c2=O)c2ccccc21	x	x	3.2µM
S=c1[nH]nc(Cc2cccc3ccccc23)o1	u	u	10µM
S=C(NCc1ccco1)N1CCN(c2ccc(Cl)cc2)CC1	x	x	n
Cc1c(C(=O)O)nnn1-c1ccccc1	n	n	n
Cn1c(SCC(=O)N/N=C/c2cccs2)nc2ccccc21	n	n	n
SMILES	HPGD block	PNC assembly inh	ALDH1A1 block
O=C(/C=C/c1cccc([N+](=O)[O-])c1)n1cnc2ccccc21	x	x	n
O=C(NCc1cccs1)C1CCCN(c2ncccn2)C1 (configuration not stated)	n	-86.0	n
NS(=O)(=O)c1ccc(N=Nc2cc3ccccc3c(C(=O)O)c2O)cc1	n	x	n[13.5 µM]
N#Cc1c(NC(=O)CSc2ncn[nH]2)sc2c1CCCCC2	n	-117	u
C=CCSc1nn2c(=O)c3ccccc3nc2s1	n	n	n
Cc1ccc(Nc2c(-c3ccc(N4CCOCC4)cc3)nc3ncccn23)cc1C	n	-102	n
CC(C)(C)NC(=O)Cn1c(SCC(=O)N2CCCCCC2)nc2ccccc21	n	-92	u
CCCn1c(SCCc2ccccc2)nc2c1c(=O)[nH]c(=O)n2C	n	n	u
COc1ccc(/C(N)=N/O)c(OC)c1	x	x	n
CCCCC(=O)NNC(=S)NC(=O)c1cccc([N+](=O)[O-])c1	8.91µM	n	1.78µM
COc1ccc(S(=O)(=O)N(CCO)c2ccccc2CN(C)C/C=C/c2ccc(Cl)cc2)cc1	x	x	n
CC(Cc1ccccc1)N/C=C1\CC(=O)NC1=O (configuration not stated)	n	n	n
C=CCN1C2CCCC1CC(NC(=O)Nc1cc(C)cc(C)c1)C2 (configuration not stated)	x	x	n
COc1ccc(-n2c(Cc3cccn3C)nnc2SCC(=O)Nc2cccc(F)c2)cc1	n	u	13µM
COC(=O)c1cc(OC)c(OC)cc1NC(=O)Nc1cccc(C(C)=O)c1	x	x	n
S=C(NCC1CCCO1)Nc1ccc(Cl)cc1Cl (configuration not stated)	28µM	u	n
COc1cc(/C=N/NC(=O)C2C3CCCCC32C)cc(Br)c1O (configuration not stated)	u	n	u
Cc1cc(NS(=O)(=O)c2ccc(NC(=S)NC(=O)c3ccc(Cl)cc3Cl)cc2)no1	25µM	n	n
CCOP(=O)(OCC)c1nc(-c2ccc(Cl)cc2Cl)oc1N1CCOCC1	x	x	n
O=C1c2ccccc2C(O)N1Cc1cccs1 (configuration not stated)	x	x	n
O=C(CS(=O)(=O)Cc1ccccc1)Nc1ccc(S(=O)(=O)N2CCOCC2)cc1	n	n	n
CCOc1ccccc1NC(=O)Cn1nnc(C(=O)Nc2ccccc2Cl)c1N	n	u	n
O=C1N/C(=C\c2ccc(N3CCOCC3)c(F)c2)C(=O)N1Cc1ccccc1	n	n	u
CCCCCCCOC(=O)c1ccc(OC(=O)c2cccnc2)cc1	22.4µM	n	u
Cc1ccc(-c2nc(N)sc2CC(=O)OCC(=O)NCC2CCCO2)cc1 (configuration not stated)	31.6µM	n	u
SMILES	HPGD block	PNC assembly inh	ALDH1A1 block
NC(=O)c1nnsc1Sc1c(C(N)=O)nnn1-c1cccc(N)c1	x	x	n
CCOc1cc(N2CCOCC2)c(OCC)cc1NC(=O)Cc1ccc(OC)c(OC)c1	n	-124.1	n
COc1cc2c(cc1OC)C(c1cccnc1)CC(=O)N2 (configuration not stated)	n	-82.0	n
COc1ccc(-c2cc(C(=O)OCC(=O)N(C)C3CCS(=O)(=O)C3)c3ccccc3n2)cc1OC (configuration not stated)	x	x	n
CCOC(=O)c1sc(NC(=O)CCN2CCCCCC2)c(C(=O)OCC)c1C	x	x	2.51µM
CC(CCC(=O)O)C1CCC2C3CC[C@H]4CC(O)CC[C@@]4(C)C3CC[C@@]12C (some centres not stated)	n	x	n
CC(=O)Nc1ccc(S(=O)(=O)Oc2ccc(/C=C3\SC(N)=NC3=O)cc2)cc1	x	x	n
CCOC(=O)CCc1c(C)nc(SCCN2CCCC2)c(C#N)c1C	n	n	n
COc1cccc(OCC(=O)Nc2ccccc2NC(C)=O)c1	n	n	u
COCCNC(=O)/C(C#N)=C/c1ccccc1Br	x	x	n
CCc1cc(C(=O)NNC(=S)Nc2cc(C)ccc2C)cs1	n	n	u
CN(Cc1cnccn1)Cc1c(C(=O)N2CCc3ccccc3C2)nc2ccc(Cl)cn12	x	x	17.8µM
O=C(c1ccc(Br)s1)N1CCN(Cc2ccc3c(c2)OCO3)CC1	n	n	n
